Test results as given in PubChem BioAssay.
Active and inactive are the calls of the source. Unless noted, the rule behind the calls is not given here.

Tests used:
[1] = test system: Wnt5a (protein binding on small-molecule microarray); assay: small molecules binding Wnt5a protein – biophysical, small-molecule microarray, 635/667 nm fluorescence, primary screen (AID 1142); settings: 635 nm fluorescence, higher = more signal;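 note: fluorescence read at 667 nm with signal to noise per printed feature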
[2] = ATP-based viability of Huh7 replicon cells – cell-based, CellTiter-Glo luminescence, basal, 48 h, cytotoxicity control for HCV replication inhibitor project, primary screen (AID 1143); settings: higher = more signal, called active from +8 up or from −8 down;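 note: Huh7 hepatoma cells carrying a hepatitis C replication reporter with no stimulus; test concentration not given here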
[3] = Pseudomonas biofilm growth suppression – PAO1 strain, BacTiter-Glo luminescence, LB-PBS, primary screen (AID 1144); settings: P. aeruginosa PAO1 biofilm, 12 h, higher = more signal
[4] = basal CRE-LacZ reporter activity in PC12 – cell-based, unstimulated, primary screen (AID 1145); settings: no forskolin, luminescence, 4.5 h, higher = more signal, called active from +8 up or from −8 down
[5] = forskolin-driven CRE-LacZ activity in PC12 – cell-based, CRE-LacZ reporter, forskolin-stimulated, primary screen (AID 1146); settings: luminescence, 4.5 h, higher = more signal, called active from +8 up or from −8 down;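 note: PC12 cells with 6xCRE LacZ reporter stimulated by forskolin 10 µM; beta-galactosidase reporter signal reflecting CREB driven transcription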
[6] = biological target: Streptavidin (Streptomyces avidinii) (UniProt P22629); assay: compounds binding control protein streptavidin – biophysical, small-molecule microarray, 635/667 nm fluorescence, artefact control for SMM compound annotation, primary screen (AID 1147); settings: higher = more signal;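 note: signal reflects streptavidin binding to arrayed compounds as a control protein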
Sequence of Streptavidin (Streptomyces avidinii) (P22629 whole entry, looked up): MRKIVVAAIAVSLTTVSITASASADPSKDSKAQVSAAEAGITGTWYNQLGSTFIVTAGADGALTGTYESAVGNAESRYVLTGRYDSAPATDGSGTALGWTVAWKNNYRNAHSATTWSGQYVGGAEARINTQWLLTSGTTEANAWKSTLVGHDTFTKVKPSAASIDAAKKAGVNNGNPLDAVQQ

[7] = probe aInhba binding on compound microarray – biochemical, small-molecule microarray, 635/667 nm fluorescence, primary screen (AID 1148); settings: higher = more signal;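 note: score merges 667nm spot fluorescence with signal-to-noise for antibody binding to printed compounds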
[8] = biological target: Torsin-1A (Homo sapiens) (UniProt O14656); assay: TOR1A wild-type binding on microarray – cell lysate, small-molecule microarray, lysate, 635/667 nm, primary screen (AID 1149); settings: COS7 hTOR1A-WT lysate, 635 nm fluorescence, higher = more signal
Sequence of Torsin-1A (Homo sapiens) (O14656 whole entry, looked up): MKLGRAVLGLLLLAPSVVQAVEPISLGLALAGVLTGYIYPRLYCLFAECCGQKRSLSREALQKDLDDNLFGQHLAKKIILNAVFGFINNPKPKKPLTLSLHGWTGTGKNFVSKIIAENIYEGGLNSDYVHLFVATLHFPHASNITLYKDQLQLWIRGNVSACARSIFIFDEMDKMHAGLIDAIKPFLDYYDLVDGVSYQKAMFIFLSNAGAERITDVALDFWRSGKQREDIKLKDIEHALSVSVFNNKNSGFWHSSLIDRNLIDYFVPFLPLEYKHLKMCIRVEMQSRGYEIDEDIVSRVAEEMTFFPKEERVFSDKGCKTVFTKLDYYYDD

[9] = biological target: Torsin-1A (Homo sapiens) (UniProt O14656); assay: torsin A mutant lysate binding on microarrays – cell lysate, small-molecule microarray, COS7 lysate, 635/667 nm fluorescence, primary screen (AID 1150); settings: COS7 hTOR1A mutant lysate, 635 nm fluorescence, higher = more signal;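 note: score pools 667 nm emission and signal to noise measuring lysate protein binding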
[10] = test system: Sonic hedgehog protein (Shh); assay: Sonic hedgehog microarray binding compounds – biochemical, small-molecule microarray, 635/667 nm fluorescence, primary screen (AID 1151); settings: 635 nm fluorescence, higher = more signal;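 note: Shh protein binding to compounds spotted on small-molecule microarray slides; score combines spot fluorescence intensity with signal-to-noise across triplicate slides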
[11] = optical density shifts of acrAB sulA E. coli – strain DRC41, OD650, 48 h, E. coli filamentation inducer project, primary screen (AID 1152); settings: higher = more signal, called active from +8 up or from −8 down;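 note: E. coli MC1000 strain DRC41 lacking acrAB efflux pump and sulA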
[12] = probe aLefty1 binding on compound microarray – biochemical, small-molecule microarray, 635/667 nm fluorescence, primary screen (AID 1153); settings: higher = more signal;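 note: score merges spot fluorescence with signal-to-noise ratio from the scanned slide images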
[13] = plasmodial surface anion channel blockers, osmotic lysis – cell-based, P. falciparum Indochina, OD700, 1 h, primary screen (AID 1154); settings: P. falciparum Indochina infected RBC osmotic lysis, higher = more signal, called active from +8 up or from −8 down
[14] = plasmodial surface anion channel blockers, osmotic lysis – cell-based, P. falciparum Indochina, OD700, 2 h, primary screen (AID 1155);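 note: lysis reports solute entry through the parasite surface anion channel PSAC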; settings: P. falciparum Indochina infected erythrocytes, higher = more signal, called active from +8 up or from −8 down
[15] = changes in parasitized red cell lysis, either direction – P. falciparum Indochina, OD700, 3 h, PSAC antagonist project, primary screen (AID 1156); settings: P. falciparum-infected erythrocytes, osmotic lysis, higher = more signal, called active from +8 up or from −8 down
[16] = plasmodial surface anion channel blockers, osmotic lysis – cell-based, P. falciparum Indochina, OD700, 18 h, primary screen (AID 1157); settings: P. falciparum Indochina infected erythrocytes, osmotic lysis OD700, 18 h; higher = more signal, called active from +8 up or from −8 down
[17] = S6 kinase pathway phospho-S6 level changes – cell-based, A549, cytoblot, luminescence, serum-stimulated, primary screen (AID 1158); settings: 5 h, higher = more signal;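 note: serum-stimulated A549 lung adenocarcinoma cells; signal is phosphorylated S6 detected by cytoblot immunostaining with HRP secondary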
[18] = biological target: NADPH oxidase 2 (Homo sapiens) (UniProt P04839); assay: compounds shifting NOX2 Amplex Red fluorescence – cell-based, HEK293-NOX2, PMA-stimulated, NOX inhibitor project, primary screen (AID 1159); settings: 45 min, higher = more signal, called active from +8 up or from −8 down; note: test concentration not given here
Sequence of NADPH oxidase 2 (Homo sapiens) (P04839 whole entry, looked up): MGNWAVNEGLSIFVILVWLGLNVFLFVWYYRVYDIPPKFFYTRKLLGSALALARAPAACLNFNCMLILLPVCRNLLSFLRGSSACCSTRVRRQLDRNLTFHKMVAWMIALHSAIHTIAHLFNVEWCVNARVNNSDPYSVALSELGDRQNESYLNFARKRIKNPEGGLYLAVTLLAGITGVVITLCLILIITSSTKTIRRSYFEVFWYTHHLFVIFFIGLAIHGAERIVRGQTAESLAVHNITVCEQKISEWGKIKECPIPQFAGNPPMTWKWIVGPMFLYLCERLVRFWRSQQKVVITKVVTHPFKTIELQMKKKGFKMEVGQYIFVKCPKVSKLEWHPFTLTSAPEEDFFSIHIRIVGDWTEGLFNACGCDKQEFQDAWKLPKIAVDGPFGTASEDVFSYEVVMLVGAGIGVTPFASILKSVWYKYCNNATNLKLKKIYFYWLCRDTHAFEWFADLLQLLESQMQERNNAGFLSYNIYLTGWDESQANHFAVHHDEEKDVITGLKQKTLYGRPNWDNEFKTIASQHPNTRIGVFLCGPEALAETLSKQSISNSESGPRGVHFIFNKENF

[19] = biological target: NADPH oxidase 4 (Homo sapiens) (UniProt Q9NPH5); assay: compounds shifting NOX4 Amplex Red fluorescence – cell-based, HEK293-NOX4, tetracycline-induced, NOX inhibitor project, primary screen (AID 1160); settings: HEK293-NOX4, Amplex Red H2O2 fluorescence, 45 min; higher = more signal, called active from +8 up or from −8 down
Sequence of NADPH oxidase 4 (Homo sapiens) (Q9NPH5 whole entry, looked up): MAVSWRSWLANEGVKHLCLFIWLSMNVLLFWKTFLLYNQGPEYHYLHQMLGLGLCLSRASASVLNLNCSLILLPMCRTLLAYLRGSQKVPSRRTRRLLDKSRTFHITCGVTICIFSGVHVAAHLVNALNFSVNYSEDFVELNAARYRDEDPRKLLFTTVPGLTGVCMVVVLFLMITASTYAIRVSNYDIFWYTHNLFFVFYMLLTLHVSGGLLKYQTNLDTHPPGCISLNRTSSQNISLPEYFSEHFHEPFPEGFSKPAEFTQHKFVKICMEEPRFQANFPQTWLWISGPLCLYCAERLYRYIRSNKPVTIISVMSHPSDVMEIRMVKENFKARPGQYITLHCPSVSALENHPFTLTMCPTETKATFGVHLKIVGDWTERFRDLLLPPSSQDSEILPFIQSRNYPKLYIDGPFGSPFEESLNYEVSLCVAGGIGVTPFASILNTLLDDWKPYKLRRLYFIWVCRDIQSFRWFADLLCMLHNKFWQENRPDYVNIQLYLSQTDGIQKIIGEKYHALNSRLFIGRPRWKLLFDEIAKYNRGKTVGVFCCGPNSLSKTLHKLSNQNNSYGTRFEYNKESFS

[20] = biological target: NADPH oxidase 5 (Homo sapiens) (UniProt Q96PH1); assay: compounds shifting NOX5 Amplex Red fluorescence – cell-based, HEK293-NOX5, NOX inhibitor project, primary screen (AID 1161); settings: HEK293-NOX5, ionomycin, 45 min, higher = more signal
Sequence of NADPH oxidase 5 (Homo sapiens) (Q96PH1 whole entry, looked up): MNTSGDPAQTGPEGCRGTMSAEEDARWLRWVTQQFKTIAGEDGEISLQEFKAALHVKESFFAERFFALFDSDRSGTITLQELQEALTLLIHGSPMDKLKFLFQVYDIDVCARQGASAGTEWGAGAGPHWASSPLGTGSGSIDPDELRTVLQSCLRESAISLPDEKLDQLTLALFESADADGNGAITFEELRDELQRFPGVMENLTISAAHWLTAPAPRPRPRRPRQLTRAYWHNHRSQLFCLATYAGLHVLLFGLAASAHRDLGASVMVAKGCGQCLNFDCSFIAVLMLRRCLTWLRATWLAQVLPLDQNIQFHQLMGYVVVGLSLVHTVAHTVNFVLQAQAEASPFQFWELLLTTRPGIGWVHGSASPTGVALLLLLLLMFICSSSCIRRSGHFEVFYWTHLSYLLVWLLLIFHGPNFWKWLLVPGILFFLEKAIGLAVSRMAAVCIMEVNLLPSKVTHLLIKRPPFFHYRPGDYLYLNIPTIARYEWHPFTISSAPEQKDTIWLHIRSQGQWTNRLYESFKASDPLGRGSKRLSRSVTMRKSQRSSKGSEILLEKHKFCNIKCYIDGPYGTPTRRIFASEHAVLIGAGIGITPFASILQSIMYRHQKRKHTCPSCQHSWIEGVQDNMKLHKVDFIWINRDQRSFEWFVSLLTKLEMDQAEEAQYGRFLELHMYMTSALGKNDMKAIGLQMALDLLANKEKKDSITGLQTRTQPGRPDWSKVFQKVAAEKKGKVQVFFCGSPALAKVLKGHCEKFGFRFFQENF

SMILES | composite z-score [1] | z-score [2] | z-score [3] | z-score [4] | z-score [5] | composite z-score [6] | composite z-score [7] | composite z-score [8] | composite z-score [9] | composite z-score [10] | z-score [11] | composite z-score [12] | z-score [13] | z-score [14] | z-score [15] | z-score [16] | z-score [17] | z-score [18] | z-score [19] | z-score [20]
COC(=O)[C@H](Cc1ccccc1)N1CC(/C=C/C2CC2)=C[C@@H]1[C@@H](O)Cc1ccccc1 | 0.624 | -1.63 (inactive) | -1.18 (inactive) | 3.31 (inactive) | 5.89 (inactive) | 0.756 | 0.0471 | 0.957 | -0.038 | 1.81 | 0.974 (inactive) | 0.0082 | 1.97 (inactive) | 0.189 (inactive) | -0.427 (inactive) | 0.401 (inactive) | 0.306 | -0.193 (inactive) | 0.058 (inactive) | 0.424
COc1ccc([Si](C)(C)[C@@H]2[C@@H](CCn3cc([C@H](O)c4ccccc4)nn3)O[C@]3(C(=O)N(Cc4ccc(N5CCOC5=O)cc4)c4ccccc43)[C@H]2C)cc1 | 0.127 | -3.81 (inactive) | -0.41 (inactive) | -0.0533 (inactive) | -0.0224 (inactive) | 0.204 | -0.128 | 1.15 | 1.14 | 1.85 | 1.34 (inactive) | 0.142 | 28.2 (active) | 17.1 (active) | 1.45 (inactive) | 1.63 (inactive) | 0.0719 | 1.31 (inactive) | 2.36 (inactive) | 1.74
COc1c(C)cc(-c2cc3c(c(-c4ccccc4)n2)[Si](C(C)C)(C(C)C)OC3)cc1C | 0.0775 | 0.109 (inactive) | -0.661 (inactive) | -0.491 (inactive) | -0.478 (inactive) | 0.657 | -0.0313 | 0.124 | -0.402 | 0.513 | 0.118 (inactive) | -0.0287 | 1.54 (inactive) | 0.494 (inactive) | 0.392 (inactive) | 0.506 (inactive) | 0.768 | 0.956 (inactive) | 0.103 (inactive) | 0.829
C=C(CCCC)C(=O)CC[C@@H](OC(=O)c1ccccc1-c1ccccc1C(=O)O)c1cccc(OCCO)c1 | 0.137 | -0.854 (inactive) | 0.194 (inactive) | 3.31 (inactive) | 8.69 (active) | -0.6 | -0.231 | 0.604 | 0.561 | 1.68 | -0.397 (inactive) | -0.168 | 22.3 (active) | 4.27 (inactive) | 1.11 (inactive) | 0.896 (inactive) | -0.348 | 2.86 (inactive) | -0.351 (inactive) | -1.08
COC(=O)[C@@]1(Cc2ccc(F)cc2)[C@H]2c3cc(C(=O)N4CCCC4)n(CCc4c[nH]c5ccc(OC)cc45)c3C[C@H]2CN1C(=O)c1ccccc1 | 1.51 | -4.66 (inactive) | -0.23 (inactive) | 0.0041 (inactive) | -0.556 (inactive) | 1.53 | 1.62 | 0.844 | 0.736 | 0.0332 | -1.06 (inactive) | 1.97 | 4.03 (inactive) | -0.165 (inactive) | 0.217 (inactive) | -0.583 (inactive) | 1.03 | -3.07 (inactive) | 0.118 (inactive) | -2.39
[N-]=[N+]=NCc1ccccc1C[C@@]1(C(N)=O)N=C(c2ccc(OCCCO)cc2)O[C@@H]1c1ccccc1CN=[N+]=[N-] | 0.592 | -2.14 (inactive) | 0.0387 (inactive) | 0.0451 (inactive) | 0.161 (inactive) | 1.13 | -0.0418 | 0.549 | 0.335 | -0.302 | 0.315 (inactive) | 0.315 | 26.2 (active) | 10.1 (active) | 1.31 (inactive) | 1.38 (inactive) | -0.107 | 0.415 (inactive) | 0.14 (inactive) | -1.66
CCOC(=O)C[C@H]1[C@H](OC(=O)c2ccc(-c3ccccc3)cc2)[C@@H](NC(=O)C2CCCCC2)c2cc(OCCCO)ccc2N1C(=O)c1ccccc1 | 0.0722 | -0.0788 (inactive) | -0.376 (inactive) | -0.0247 (inactive) | 0.178 (inactive) | 0.947 | -0.133 | -0.0488 | 0.221 | 0.957 | -0.915 (inactive) | -0.263 | 0.479 (inactive) | 0.705 (inactive) | -0.138 (inactive) | 0.505 (inactive) | 1.09 | 0.169 (inactive) | -0.849 (inactive) | 1.49
O=C1O[C@@H](c2ccccc2)[C@@H](c2ccccc2)N2[C@@H](c3ccccc3OCCO)[C@]3(C(=O)Nc4ccc(C#CC5=CCCCC5)cc43)[C@@H](C(=O)NC[C@H](O)c3ccccc3)[C@H]12 | 0.361 | -6.39 (inactive) | -0.534 (inactive) | -1.56 (inactive) | -1.15 (inactive) | 0.625 | 0.162 | 0.385 | -0.0373 | 1.99 | 2 (inactive) | 0.277 | 0.996 (inactive) | 0.526 (inactive) | -2.18 (inactive) | 0.0195 (inactive) | 0.581 | 1.74 (inactive) | 1.1 (inactive) | 2.55
